# Numbering of substitutions follows the chain as printed. The full ranking holds about 24,000 sequences; the median of “enrichment r” is about 0.99, and the highest 2% start at about 3.7. Many of the other results were omitted from the sample, so the highest values are more common in it than they were.
# T1: UNK ZnF1-3 (human, UniProt Q9C0B0 31-174)
# T1 sequence: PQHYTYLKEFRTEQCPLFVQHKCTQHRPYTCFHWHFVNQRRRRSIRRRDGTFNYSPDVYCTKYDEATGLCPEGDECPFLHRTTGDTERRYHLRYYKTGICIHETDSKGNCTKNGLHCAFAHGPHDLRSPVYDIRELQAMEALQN
# B1: chr16:94664806:94664807:+_ENSMUSG00000040785_ENSMUST00000117648|mus_hu|motif|central (ssRNA)
# RNA: GGGAGUUCUACAGUCCGACGAUCAUGAUGACCCUCAAAAUAGGCAGCAGCAUUUUUAUCUGCUCUGUCAUUGGCGGCAAAAGACGGCACCACUGGUACUGAUCUUGGUAGCUGAUAUUCAGGAGAAAGGCUGGCCAAGGGUGUCAACAGAGGAUUGAGCAUCA
# B2: chr7:7679991:7679992:-_ENSG00000106399_ENST00000396682|hu_hu|hu_hu_hu_mus_False|1_8 (ssRNA)
# RNA: GGGAGUUCUACAGUCCGACGAUCUGGGAUGAAUCUUUUCCAGCUUCCCCACGAAGCACACGGGCCGGUCGAUAUACUGUGGUAACAUGCUGGCGUUGACGCGCGCUUUGGGGAGCUGCAUUAUGUCCACCAUGAUUAUGGUCCCAACAGAGGAUUGAGCAUCA
# B3: chr13:100200574:100200575:-_ENSMUSG00000052727_ENSMUST00000064762|mus_hu|motif|central (ssRNA)
# RNA: GGGAGUUCUACAGUCCGACGAUCAUAAUCUUCUUCAUCUGGGGACCUGGUUGUUUCCUCAGGCUUUUGAUAGGCAUAGCGGAAGUCACCAGGUGUCUUCCCUCCACUGUCCUUCUCCAGGCCAGGUGUGGACAAAUCUCUAUUCAACAGAGGAUUGAGCAUCA
# B4: chr2:48026839:48026840:+_ENSG00000116062_ENST00000540021|hu_hu|hu_hu_hu_mus_False|58_68 (ssRNA)
# RNA: GGGAGUUCUACAGUCCGACGAUCAUAGUGAGCCACUAGCGUCCUAAAUCUGGAACAGUGGCGGUCAUCUGAAAACUGACCUAUGAAAAACUUGCCCAGUGAAGUGUCCACAAAGCAAACACCAUACACACGAGUGUGACCAGACAACAGAGGAUUGAGCAUCA
# B5: chrX:98862621:98862622:+_ENSMUSG00000034160_ENSMUST00000044475|mus_hu|mus_mus_mus_hu_False|48_68 (ssRNA)
# RNA: GGGAGUUCUACAGUCCGACGAUCCUGCAUCUCCUUUAGAGUGUUUCCCAUAUUAGAGUAGGCAUCAGCAAAUGUAGGACUGAUUCGUAUGGCUUCUUUAUAAUGCAUCAGAGCUUCCUGCAGUUUUCCCUGCUGCUGCAGUACCAACAGAGGAUUGAGCAUCA
# B6: chr8:27092522:27092523:-_ENSMUSG00000037251_ENSMUST00000061850|mus_mus|FALSE|FALSE (ssRNA)
# RNA: GGGAGUUCUACAGUCCGACGAUCAGCGGGGUGGGUUGUUGUUUGCUGUUGGUCGGUGUUUGUGAAGUGGUCGUGGGCGAAGAAGAAACAAGAAGAAAUGAGAUAUCUUGGCAGCAAAGAUCAUUGCUCCAAGGAACUCGACACCAACAGAGGAUUGAGCAUCA
# B7: chr2:238002776:238002777:+_ENSG00000198612_ENST00000392008|hu_hu|FALSE|FALSE (ssRNA)
# RNA: GGGAGUUCUACAGUCCGACGAUCGAUUGAAGUAUACGCUUGAGAGACCAGGGCAAAGGCGCGUCUCCUUGUUGCAUCUCUAAGUGCUUCCAUAAUUGGCUGGACCGUCUCAGACCACUGGUGAGCGUUGAUGGUUGUAUAGAUCAACAGAGGAUUGAGCAUCA
# B8: chr1:46159212:46159213:+_ENSG00000159596_ENST00000372025|hu_mus|hu_hu_hu_mus_True|68_98 (ssRNA)
# RNA: GGGAGUUCUACAGUCCGACGAUCUCUGAUCCCUCCCAAGAAAGAUAGGAAACCGGCUCCAUAAGCCAUCUGAGUAAAAGCUAGGACGGGGAUAUAAGACUUUGUUAUUACCAUGAGAAGUGGGGGAGCAGUAAAGGGGAUUAACAACAGAGGAUUGAGCAUCA
# B9: chr1:46159212:46159213:+_ENSG00000159596_ENST00000372025|hu_mus|hu_hu_hu_mus_True|8_68 (ssRNA)
# RNA: B8 RNA with A44C, G130A, U131C, A132G
# B10: chr8:73998637:73998638:+_ENSMUSG00000074247_ENSMUST00000124745|mus_hu|FALSE|FALSE (ssRNA)
# RNA: GGGAGUUCUACAGUCCGACGAUCCUUGAUACAGGUUACAGCAUAAAUAAAAACUCAAGGAAAAUAAAUACAUCGGCUCCUAUGAGGUUGGAAGUGGUGUGGACGCAGGGUGUGGAUGGGCCGGCAGGGAGGCGGGCGGGCGGGCAACAGAGGAUUGAGCAUCA
# B11: chr4:109959997:109959998:-_ENSMUSG00000028546_ENSMUST00000106598|mus_mus|motif|central (ssRNA)
# RNA: GGGAGUUCUACAGUCCGACGAUCUAUAUAUAUAUAUUAAAGAUCCACAGACCACAGUGUGGAUGAUUGUAAAGUAAAUCGGUUAUUGGGAGGGGGUGGGGUGGGAAAGAAAGGGGGAAAAAAAAGAGAGGAAGAAAAGGCGCACAACAGAGGAUUGAGCAUCA
# B12: chr16:49913422:49913423:+_ENSMUSG00000055447_ENSMUST00000084838|mus_mus|FALSE|FALSE (ssRNA)
# RNA: GGGAGUUCUACAGUCCGACGAUCGCUCUCUACGAUUGUAUAAGUGGAGGGCAGACAAUAAAUAAAAAUUGAAUAGAGGCUAUGACAGCAGAAAUCGGGAUUUGGGAGAGAAAAGCGCAUUGUGGGACAAAACAGAUGCGUGGUCAACAGAGGAUUGAGCAUCA
# B13: chr4:109959997:109959998:-_ENSMUSG00000028546_ENSMUST00000106598|mus_mus|FALSE|FALSE (ssRNA)
# RNA: B11 RNA with G80U, G81A
# B14: chr1:205685097:205685098:-_ENSG00000069275_ENST00000367142|hu_hu|motif|central (ssRNA)
# RNA: GGGAGUUCUACAGUCCGACGAUCUAUCAAGCCUGACUAUUGAGCACCUGUAUCCAGUUGAGUCACCACCACUGUCCUCCGGUUUGCAUGCAUGAUUUGAGGGGAAGACUAGAGUGUUUUAAAUCAUCAAUAAAAAGUGGAGAACAACAGAGGAUUGAGCAUCA
# B15: chr12:86641468:86641469:-_ENSMUSG00000034290_ENSMUST00000040992|mus_hu|FALSE|FALSE (ssRNA)
# RNA: GGGAGUUCUACAGUCCGACGAUCCAAGACCUCCCACAAUGUUGAUAAGAUUAUCAAACAUUUUGGUCUGGGGAAGAUGAAACAAAAUUAAUUUAGCUGUUUAUAGGAAGGUGGGAUGUGAGACUCAUCAAAGGUAGGAUGUGUCAACAGAGGAUUGAGCAUCA
# B16: chr16:49913422:49913423:+_ENSMUSG00000055447_ENSMUST00000084838|mus_mus|motif|central (ssRNA)
# RNA: B12 RNA with U80G, A81G
# B17: chr4:109959997:109959998:-_ENSMUSG00000028546_ENSMUST00000106598|mus_hu|FALSE|FALSE (ssRNA)
# RNA: GGGAGUUCUACAGUCCGACGAUCUGUUAUAUAUAAUUAAAGAUCCACAAAACACAGUGUGGAUGAUUGUAAAGCAAAUCAAUUAUUUUUGGGGGGGUGGGCGGGGGAGAGAAAGAAAAAAAAGAAAAGGAGCAGUGAGCUGAACAACAGAGGAUUGAGCAUCA
# Target: T1, UNK ZnF1-3
# Test: nsRBNS (natural sequence RNA bind-n-seq); RBNS binding buffer (assumed for nsRBNS): 25 mM Tris pH 7.5, 150 mM KCl, 3 mM MgCl2, 0.01% Triton X-100, 500 ug/ml BSA, 20 U/ml SUPERase-In, 4 C; UNK is unkempt and MSI1 is Musashi-1; names of the RNAs are library labels; protein concentration not given here; high values mean tight binding
row,Binder,binding signal [enrichment R]
1,B1,1.61
2,B2,0.387
3,B3,0.378
4,B4,1.18
5,B5,1.06
6,B6,1.76
7,B7,0.907
8,B8,1.71
9,B9,1.56
10,B10,3.01
11,B11,5.4
12,B12,3.41
13,B13,5.2
14,B14,2.19
15,B15,1.55
16,B16,3.75
17,B17,3.98

# Reference: paper PMC12136788
